Screening data as filed in PubChem.
Sampled rows, rich in hits. Any-hit rate of the full collection: about 1.7%.
EBNA-1 inhibitor = blocks EBNA-1 binding to DNA; EBNA-1 DNA binding, fluorescence polarization; AID 1950; inhibition, % at 14.8 µM; 300,000 compounds, 0.34% hits; in the data active = inhibition above about 28%
PAD4 FP inh = blocks human protein arginine deiminase 4; Q9UM07; recombinant PAD4, RCA probe fluorescence polarization; inhibition, % at 6.36 µM; 330,000 compounds, 0.41% hits; AID 485272;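 active = percent inhibition above a cutoff equal to the mean of all tested compounds plus 3 SD, cut at about 15% in these data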;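 note: 0% = PAD4 with RCA probe and DMSO and 100% = probe without PAD4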
LYPLA1 counter = blocks human lysophospholipase 1, a PME1 counter-screen; recombinant LYPLA1, FP-Rh probe fluorescence polarization; AID 2174; O75608; inhibition, % at 5.9 µM; 320,000 compounds, 0.16% hits;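 active = inhibition above the mean of all tested compounds plus 3 SD, set per campaign, cut at about 14% in these data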;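 note: inhibitors block serine hydrolase probe labeling of LYPLA1 so polarization falls; 0% = enzyme with DMSO and 100% = wells lacking LYPLA1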
Target sequence (O75608 whole entry, looked up): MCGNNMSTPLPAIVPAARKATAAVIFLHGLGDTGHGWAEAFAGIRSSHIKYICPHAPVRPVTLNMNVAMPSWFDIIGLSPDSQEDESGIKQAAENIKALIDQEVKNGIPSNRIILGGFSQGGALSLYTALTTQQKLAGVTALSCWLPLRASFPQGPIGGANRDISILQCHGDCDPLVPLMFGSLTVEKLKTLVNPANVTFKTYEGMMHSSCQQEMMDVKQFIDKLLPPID
LYPLA2 inh = LYPLA2 (human) inhibition in PME1 counter-screen; O95372; recombinant LYPLA2, FP-Rh probe fluorescence polarization; inhibition, % at 5.9 µM; 320,000 compounds, 0.38% hits; AID 2177;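 active = inhibition above the screen-wide mean plus 3 SD, limit set per campaign, cut at about 26% in these data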;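 note: 0% = LYPLA2 with DMSO and 100% = wells lacking LYPLA2 enzyme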
Target sequence (O95372 whole entry, looked up): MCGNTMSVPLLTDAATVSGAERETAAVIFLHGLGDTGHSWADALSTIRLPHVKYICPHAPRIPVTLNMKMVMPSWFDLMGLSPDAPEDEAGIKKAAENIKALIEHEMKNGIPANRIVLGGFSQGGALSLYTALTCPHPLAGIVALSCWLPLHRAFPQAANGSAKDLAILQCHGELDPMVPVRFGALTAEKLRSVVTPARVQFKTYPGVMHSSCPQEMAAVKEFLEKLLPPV
GSTO1 inh = counter-screen for RBBP9 inhibitors: inhibitors of human GSTO1; P78417; recombinant GSTO1, activity-based probe fluorescence polarization; inhibition, % at 5.96 µM; 300,000 compounds, 1.1% hits; AID 1974;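 active = inhibition above the campaign mean inhibition plus 3 SD, cut at about 35% in these data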;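 note: 0% = GSTO1-1 with DMSO and 100% = wells lacking GSTO1-1 enzyme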
ZTA DNA inh = counter-screen for EBNA-1 inhibitors: inhibitors of Epstein-Barr virus ZTA; 320,000 compounds, 0.15% hits; ZTA-DNA binding, fluorescence polarization; P03206; inhibition, % at 11 µM; in the data active = inhibition above about 33%
Target sequence (P03206 whole entry, looked up): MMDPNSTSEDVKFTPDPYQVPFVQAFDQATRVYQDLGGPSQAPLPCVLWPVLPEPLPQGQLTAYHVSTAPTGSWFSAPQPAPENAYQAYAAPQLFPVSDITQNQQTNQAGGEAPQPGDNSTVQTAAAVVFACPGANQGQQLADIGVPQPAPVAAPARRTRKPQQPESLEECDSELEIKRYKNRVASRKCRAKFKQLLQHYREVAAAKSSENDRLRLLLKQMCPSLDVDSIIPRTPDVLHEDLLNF
GSTO1 confirm = confirmation of human GSTO1 inhibitors; shares compounds with GSTO1 inh; AID 2176; inhibition, % at 5.96 µM; 2,400 compounds, 54% hits; recombinant GSTO1, probe fluorescence polarization;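 active = inhibition above the primary screen's cutoff, its mean inhibition plus 3 SD, cut at about 35% in these data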;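 note: loss of polarization as inhibitors block binding of rhodamine sulfonate ester activity probe; 0% = GSTO1 with DMSO and 100% = wells lacking GSTO1 enzyme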
LYPLA1 confirm = LYPLA1 (human) inhibition, confirmation counter-screen | shares compounds with LYPLA1 counter | recombinant LYPLA1, FP-Rh probe fluorescence polarization | inhibition, % at 5.9 µM | 480 compounds, 69% hits | AID 2233;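 active = mean inhibition across replicates above the hit cutoff set in the primary screen, cut at about 15% in these data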;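 note: loss of FP-Rh probe labeling of LYPLA1 seen as lower polarization; 0% = LYPLA1 with DMSO and 100% = wells lacking LYPLA1 enzyme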
LYPLA2 conf = counter-screen for PME1 inhibitors: confirmation of human LYPLA2 inhibitors | inhibition, % at 5.9 µM | shares compounds with LYPLA2 inh | recombinant LYPLA2, FP-Rh probe fluorescence polarization | 1,100 compounds, 72% hits | AID 2232;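 active = mean inhibition across replicates above the hit cutoff set in the primary screen, cut at about 26% in these data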;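 note: blocked labeling of the enzyme by serine hydrolase FP-Rh probe lowers polarization; 0% = enzyme with DMSO and 100% = wells lacking LYPLA2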
Zta DNA confirm = EBV ZTA DNA binding inhibition, confirmation. shares compounds with ZTA DNA inh. Zta-ZRE DNA binding, fluorescence polarization. AID 2361. 320 compounds, 30% hits. inhibition, % at 11.1 µM;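 active = mean inhibition across triplicate runs above the hit threshold derived for the original primary screen, cut at about 33% in these data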;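 note: 0% = Zta with DMSO and 100% = wells lacking Zta protein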
EBNA-1 counter = counter-screen for ZTA inhibitors: EBNA-1 DNA binding inhibition; shares compounds with ZTA DNA inh; fluorescence polarization; inhibition, % at 14.8 µM; 320 tested, under 10 active; AID 2362; call rule not given here
PAD4 FP conf = confirmation of human PAD4 inhibitors; 1,200 compounds, 28% hits; shares compounds with PAD4 FP inh; recombinant PAD4, RCA probe fluorescence polarization; AID 488796; inhibition, % at 6.36 µM;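 active = mean inhibition across replicates above the hit cutoff set by the earlier primary screen, cut at about 15% in these data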;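 note: inhibitors block active-site labeling by the probe so polarization falls; 0% = PAD4 with probe and DMSO and 100% = probe without PAD4 enzyme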
The depositor's hits bear a star; / = no result shown; + = active, no number.

SMILES	EBNA-1 inhibitor	PAD4 FP inh	LYPLA1 counter	LYPLA2 inh	GSTO1 inh	ZTA DNA inh	GSTO1 confirm	PAD4 FP conf	others
CC(=O)Nc1ccc(S(=O)(=O)/N=C2\C(=O)c3ccccc3C([O-])=C2n2cc[n+](-c3ccccn3)c2)cc1	-3.1	31.8*	2.2	8.2	76.6*	-4.6	82.4*	1.6
COc1ccc(Cl)cc1NC(=O)CSc1nnc(C2CC2)n1C	-13.4	-3.2	-0.6	0.0	-1.0	-2.4	/	/
Nc1cc2nsnc2cc1Br	0.0	77.7*	75.7*	86.7*	92.4*	67.6*	90.6*	53.0*	LYPLA1 confirm=72.5*;Zta DNA confirm=28.0;EBNA-1 counter=-3.3
CCN(CC(=O)Nc1ccc(OC)cc1)C(=O)Cc1ccc(OC)c(S(=O)(=O)N2CCOCC2)c1	/	-4.0	-0.4	1.8	/	-6.8	/	/
COC(=O)C(C)Sc1nc2ccsc2c(=O)n1Cc1ccccc1 (stereo not drawn)	2.3	1.5	-2.8	-4.7	-1.6	-18.8	/	/
C=Cc1ccc(N=Cc2c(O)ccc3ccccc23)cc1	1.2	-14.2	2.0	-5.4	29.6	2.5	/	/
Cn1nc(-c2ccccn2)nc2c(=O)n(C)c(=O)nc1-2	7.3	73.5*	91.7*	90.0*	97.2*	72.5*	91.5*	67.2*	LYPLA1 confirm=88.6*;LYPLA2 conf=92.4*;Zta DNA confirm=68.9*;EBNA-1 counter=-4.0
O=C(CC1C(=O)NCCN1Cc1ccc(-c2ccccc2)cc1)NCCCn1ccnc1 (stereo not drawn)	2.2	-2.7	0.3	-0.3	-5.1	4.1	/	/
Cc1ccc(C=Nc2ccc(N(C)C)cc2)o1	+	25.5*	-1.0	-1.4	82.6*	+	1.9	-9.1
CN(C)Cc1c(O)ccc2c(=O)c(-c3ccc(Cl)cc3)coc12	7.5	-2.5	1.7	7.3	-0.1	7.5	/	/
O=C(Nc1ccc(O)cc1)c1cccc(Oc2ccc([N+](=O)[O-])cc2)c1	1.9	-3.6	1.4	17.5	-7.9	10.6	/	/
CCOC(=O)c1cnc2c(C)cc(Cl)cc2c1N1CCN(C)CC1	2.7	0.1	-1.0	-1.9	-0.5	1.9	/	/
COc1ccc2[nH]cc(CCNC(=O)Cc3ccc(Cl)cc3)c2c1	0.4	1.0	-0.2	-2.5	-9.5	-1.2	/	/
COC(=O)c1ccccc1NC1=C/C(=N\S(=O)(=O)c2ccc(C(=O)O)cc2)c2ccccc2C1=O	-10.0	24.7*	13.4	26.4*	86.0*	2.8	84.8*	66.1*
O=C1C=C(Nc2cccc3cccnc23)c2ccccc2C1=O	-6.0	33.9*	4.9	3.9	77.0*	9.7	58.0*	54.4*
O=C(Nc1cc(Cl)c(Cl)cc1Cl)c1cccnc1	5.8	-4.5	1.5	2.7	3.8	-8.9	/	/
CN(C)c1ccc(NC2=C(Cl)C(=O)c3ccccc3C2=O)cc1	-2.6	28.2*	0.0	7.1	93.5*	-2.2	88.7*	16.1*
CCC(CNc1cc(OC)cc2cccnc12)NC1CCCCC1 (stereo not drawn)	-22.4	89.8*	22.5*	29.7*	80.2*	1.6	8.8	13.7	LYPLA1 confirm=12.9;LYPLA2 conf=43.4*
CC(=O)c1ccc(N2CCN(CN3C(=O)CC4(CCCC4)C3=O)CC2)c(F)c1	1.1	2.8	0.7	0.5	0.4	-5.9	/	/
O=C(N1CCc2[nH]c3ccccc3c2C1)C(F)(F)F	-5.4	57.9*	3.8	9.8	87.8*	-11.9	6.6	-2.8
Nn1c(COc2ccccc2F)nnc1SCC(=O)NC1CC1	-9.8	-2.2	4.8	6.7	7.0	2.2	/	/
CCCCn1c(NS(=O)(=O)c2ccc(C)cc2)c(S(=O)(=O)c2ccccc2)c2nc3ccccc3nc21	0.1	36.0*	-4.5	-5.7	78.3*	11.7	70.7*	-6.9
CC1Cc2ccccc2N1C(=O)CO/N=C/c1ccc(OC(F)F)cc1 (stereo not drawn)	-4.7	3.9	0.6	3.0	3.0	0.4	/	/
C=Cc1c(C)c2cc3[nH]c(cc4nc(cc5nc(cc1[nH]2)C(C)=C5CCC(=O)O)C(CCC(=O)O)=C4C)c(C)c3C=C	95.7*	24.0*	13.7	17.3	89.2*	146.2*	82.0*	2.7
O=C(NCCO)c1ccc2nc(-c3ccco3)c(-c3ccco3)nc2c1	2.8	30.5*	1.2	0.6	75.4*	7.5	56.6*	-5.5
SMILES	EBNA-1 inhibitor	PAD4 FP inh	LYPLA1 counter	LYPLA2 inh	GSTO1 inh	ZTA DNA inh	GSTO1 confirm	PAD4 FP conf	others
O=C(/C=C/c1ccc2c(c1)OCO2)NC1CCCC1	-20.8	-3.5	3.8	-2.3	-6.9	3.9	/	/
Cc1cc(C)c(S(=O)(=O)N2CCN(C(=O)C3COc4ccccc4O3)CC2)c(C)c1 (stereo not drawn)	/	-0.9	-2.2	0.7	/	7.4	/	/
Cc1nnc(N/N=C/c2cc(C)n(-c3ccc(F)cc3)c2C)n1N	5.9	29.0*	-2.1	1.5	49.7*	2.6	2.4	-0.8
O=C(Nc1ccccc1Br)C(=O)N1CCCC1	-6.6	-1.8	1.4	-2.6	-0.4	-6.5	/	/
COc1cccc(-c2nc3ccc(C(=O)N4CCCC(O)C4)cc3o2)c1 (stereo not drawn)	-1.9	-6.7	4.2	0.3	-0.8	3.5	/	/
O=C1C(Nc2ccccc2)=C/C(=N/S(=O)(=O)c2cccs2)c2ccccc21	7.3	62.9*	-3.8	0.6	84.2*	15.8	95.1*	58.4*
Cc1cccc(N(CC(=O)NCc2ccc(F)cc2)C(=O)c2ccco2)c1	-22.7	-3.6	-5.6	-10.9	0.1	8.7	/	/
COc1cccc2c1C(=O)c1c(O)c3c(c(O)c1C2=O)C[C@@](O)(C(=O)CO)C[C@@H]3O[C@H]1C[C@H](N)[C@H](O)[C@H](C)O1	24.6	58.3*	59.5*	42.6*	45.2*	77.9*	31.9	68.3*	LYPLA1 confirm=52.4*;LYPLA2 conf=26.8*;Zta DNA confirm=97.8*;EBNA-1 counter=-8.0
O=C1C=C(Nc2ccccc2C(=O)O)c2ccccc2C1=O	-0.9	18.3*	0.8	4.6	75.3*	12.1	87.8*	61.1*
CCOc1ccc(NC(=O)CN(C)C(=O)CC(NC(=O)c2ccccc2)c2ccccc2)cc1OCC (stereo not drawn)	2.2	0.6	4.6	-0.5	7.1	-6.2	/	/
CN(C)c1ccc(NC(=O)Oc2ccccc2)cc1	52.3*	17.4*	-0.2	8.8	39.5*	+	6.5	-1.7
COc1ccc(NC(=O)Nc2ccc(O)c3ccccc23)cc1	-9.3	22.8*	-7.1	1.4	64.7*	-7.2	5.8	-2.1
Oc1ccc2ccccc2c1C=Nc1ccc(N2CCOCC2)cc1	10.0	45.8*	-0.7	-2.8	41.4*	10.6	37.8*	1.1
